Screening results as filed in PubChem BioAssay.
NPC1 prom act – activates the NPC1 promoter; Huh7 NPC1 promoter luciferase reporter, 24 h; Potency, µM (top dose mostly 9.22 µM), for inactives: top-dose activation, hits mostly activators; 320,000 compounds, 2.4% hits; note: % of control where 0% means no effect; nearly all actives have a fitted effect of over 60% in size
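Compounds in DMSO were transferred onto Huh7 NPC1-luciferase reporter cells pre-incubated 2 h; after 24 h at 37 °C, Amplite reagent was dispensed and luminescence recorded 10 min later.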
FLuc modulator – firefly luciferase modulation, counter-screen for miR-21 project | purified FLuc, Km substrates, luminescence inhibition | P08659 | 360,000 compounds, 6.9% hits | AID 588342 | Potency, µM (highest dose often 57.5 µM), for inactives: top-dose activity change, negative = inhibition, most hits filed as inhibitors;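 note: plate controls were vehicle for no effect and reference inhibitor for full effect; nearly all actives have a fitted effect of over 55% in size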
Target sequence (P08659 whole entry, looked up): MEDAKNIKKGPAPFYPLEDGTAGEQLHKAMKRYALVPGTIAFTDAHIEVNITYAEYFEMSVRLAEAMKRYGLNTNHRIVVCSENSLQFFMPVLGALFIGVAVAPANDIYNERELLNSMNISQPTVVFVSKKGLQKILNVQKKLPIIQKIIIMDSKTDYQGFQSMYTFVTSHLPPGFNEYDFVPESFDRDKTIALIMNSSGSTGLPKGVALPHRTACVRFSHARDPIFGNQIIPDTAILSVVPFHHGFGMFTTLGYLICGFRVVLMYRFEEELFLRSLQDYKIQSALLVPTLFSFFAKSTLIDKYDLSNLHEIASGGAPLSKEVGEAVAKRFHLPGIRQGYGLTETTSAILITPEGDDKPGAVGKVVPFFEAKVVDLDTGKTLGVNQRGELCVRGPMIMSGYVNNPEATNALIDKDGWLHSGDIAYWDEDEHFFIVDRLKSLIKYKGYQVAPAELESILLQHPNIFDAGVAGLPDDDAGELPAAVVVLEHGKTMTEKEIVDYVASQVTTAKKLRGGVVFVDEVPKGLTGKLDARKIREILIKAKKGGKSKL
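Biochemical qHTS of compounds, final roughly 60 µM downward over six points, against 10 nM purified firefly luciferase using Km concentrations of substrates (10 uM D-luciferin, 10 uM ATP) in Tris acetate pH 7.5 buffer; luminescence output.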
ELG1 genotoxic – induces genotoxicity in HEK293T cells with luciferase-tagged ELG1; HEK293T ELG1-luciferase reporter, luminescence, 16 h; Potency, µM (titrated, usually from 46 µM), without a hit: at the top dose activity change, positive = activation, hits mostly activators; 330,000 compounds, 1.3% hits; AID 504466; note: % of control where 0% means no effect; nearly all actives have a fitted effect of over 60% in size
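HEK293T cells expressing luciferase-tagged ELG1 were exposed to compound or DMSO vehicle for 16 hr at 37 °C and 5% CO2. Luciferase activity was then measured with ONE-Glo after 30 min at room temperature.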
ELG1 DNA repair – blocks ELG1-dependent DNA repair in HEK293T cells. HEK293T ELG1-luciferase reporter, luminescence, 16 h; DNA damage induced by 5-fluorouridine. Potency, µM (titrated, usually from 46.1 µM), for inactives: at the highest dose activity change, negative = inhibition, most hits filed as inhibitors. 330,000 compounds, 2.3% hits. AID 504467; note: % is set by controls: 0 for no effect and ±100 for the full control effect; nearly all actives have a fitted effect of over 55% in size
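Reporter activity after DNA damage by 5-fluorouridine is monitored. Compound-treated cells incubate 16 hr at 37 °C, then ONE-Glo is added for 30 min before luminescence reading.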
Rab9 promoter act – Rab9 promoter activation; Huh7 Rab9 promoter-luciferase reporter, luminescence, 24 h; Potency, µM (titrated, usually from 9.22 µM), inactives show top-dose activation, negative = inhibition, actives largely listed as activators; 320,000 compounds, 2.8% hits; note: % of control where 0% means no effect; nearly all actives have a fitted effect of over 60% in size
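Luciferase signal after 10 min detection reagent at ambient indicates Rab9 promoter upregulation; stably transfected Huh7 cells were treated 24 h with compound in DMSO at 37 °C, 5% CO2.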
SMN2 splice enh – enhancers of SMN2 splice variant expression; Potency, µM (highest dose often 46.1 µM), inactives show at the highest dose activity change, positive = activation, usual class: activators; 210,000 compounds, 2.8% hits; AID 1458; HEK293 SMN2-luciferase splicing reporter, luminescence, 30-36 h; note: % of control where 0% means no effect; nearly all actives have a fitted effect of over 55% in size
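qHTS luciferase splicing reporter: luminescence rises when SMN2 exon 7 is included in transfected HEK293 cells. Compound exposure lasted 30-36 h at 37C, with 4.5 mM final sodium butyrate as control, followed by a ONE-Glo read.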
* marks the source's active call; other numbers are inactive results; ? = inconclusive; nt = no result shown; [ ] = another dose, or the depositor's remark. Compounds with a hit are over-represented: about 9.2% of the library has one in this group of screens. Calls come from the whole dose curve; as a rule, active = well fitted curve in the direction sought with a large enough effect; inconclusive = small, poorly fitted or top-dose-only effect, or another doubt; inactive = no such curve, though single readings can be large; an effect the other way counts as inactive or inconclusive. Potency is the fitted concentration of half-maximal effect.

SMILES	NPC1 prom act	FLuc modulator	ELG1 genotoxic	ELG1 DNA repair	Rab9 promoter act	SMN2 splice enh
Nn1c(Nc2ccccc2)nc2ccccc21	2.82µM*	10.7µM*	?	?	3.98µM*	?
O=C(O)c1cccc(N/N=C/c2cccs2)c1	?	0.426µM*	?	?	?	0.141µM*
O=[N+]([O-])c1cccc(CSc2nc3ccccc3[nH]2)c1	17.0%	?	7.0%	?	26.9%	-15.4%[1.84 µM]
O=C(Nc1cccc(NC(=O)c2cccnc2)c1)c1cccnc1	3.1%	-9.4%	-12.8%	-18.3%	1.9%	-15.6%
O=C(Nc1ccccc1C(=O)NC(Cc1ccccc1)C(=O)O)c1ccco1 (stereo not drawn)	0.9%	-2.3%	0.9%	3.8%	3.5%	nt
COC(=O)c1ccc(CN(c2ccc(C)cc2)S(=O)(=O)c2ccc3c(c2)OCCO3)o1	6.4%	0.6%	-0.1%	20.6µM*	-3.3%	8.2%
COc1ccc(C(=O)CCc2ccccc2)cc1	?	16.9µM*	?	?	?	nt
CC(C)(CNC(=O)CNC(=O)c1ccc(Cl)cc1Cl)N1CCOCC1	-0.7%	-2.8%	0.6%	20.9%	5.7%	nt
O=C(COc1ccc(Nc2ccccc2)cc1)Nc1ccncc1	-2.3%	-15.8%	?	18.3µM*	-2.3%	nt
Cc1ccc(C)c(NC(=O)c2cnn3ccccc23)c1	2.2%	?	?	?	7.0%	-5.0%
C/C(=C\C(=O)c1ccc(C)o1)Nc1ccc2c(c1)OCO2	2.82µM*	4.78µM*	?	?	2.24µM*	26.7%
Cc1ccc(OCC(=O)N2CCN(C(=O)c3cccs3)CC2)cc1	-3.0%	2.5%[2.3 µM]	-1.7%	-8.8%	0.0%	-3.7%
COc1cccc2[nH]c(=O)c(-c3ccccc3)cc12	3.55µM*	12µM*	?	?	2.82µM*	nt
COc1ccc(CC(=O)Nc2cccc(-c3nnc(-c4ccco4)o3)c2)cc1	0.4%	-8.5%	-7.9%	?	1.7%	-18.0%
Cc1ccsc1/C=N/NC(=O)c1ccc2c(c1)OCCO2	0.631µM*	0.953µM*	1.64µM*	?	0.355µM*	nt
O=C(O)c1cnn(-c2nc(-c3ccc(F)cc3)cs2)c1C(F)(F)F	27.9%	21.3µM*	14.4%	?	?	27.2%
CC(=O)Oc1ccc(-c2cccc(C(=O)NCCCO)c2)cc1	-1.3%	-26.3%	15.4%	?	-4.8%	10.7%
CCOc1ccc2nc(N3CCCC(C(=O)Nc4ccc(CC)cc4)C3)sc2c1 (stereo not drawn)	nt	?	nt	nt	nt	15.9%
CC(=O)OC1CSC2c3ccccc3C(=O)N2Cc2sccc21 (stereo not drawn)	-1.5%	-0.6%	0.0%	7.4%	-2.3%	nt
CN1N=C2c3ccccc3CCCC2C1c1ccc(F)cc1 (stereo not drawn)	16.9%	12µM*	?	?	26.4%	nt
Cc1ccc(-c2cc(C(=O)N3CCOCC3)c3ccccc3n2)o1	nt	nt	7.9%	?	nt	nt
CCn1c2ccccc2c2nnc(NCCCO)nc21	nt	nt	nt	nt	nt	-1.9%[9.22 µM]
Cc1ccc(C(=O)NCCc2cccc(Cl)c2)cc1[N+](=O)[O-]	22.4%	26.9µM*	13.4%	?	25.5%	23.8%
COC(=O)c1cc(-c2ccc(OC)c(OC)c2)n[nH]1	-2.5%	-15.7%	17.3%	?	13.5%	-16.0%
COc1cc(/C=C2\CC/C(=C\c3cc(OC)c(O)c(OC)c3)C2=O)cc(OC)c1O	-15.6%	?	-9.2%	7.31µM*	-27.7%	-65.0%
Cc1nc2ccccc2nc1SCC(=O)N1CCC(C)CC1	-6.0%	-10.4%	-0.5%	-12.5%	5.9%	-27.4%
